Most compounds without a hit are left out; they make up all but 4.5% or so of the library.
PrPC TRFRET: cell surface PrPC inhibition, primary TR-FRET screen; P04156; TR-FRET read-out; inhibition, % at 13.8 µM; actives 0.43% (n = 370,000); in the data active = inhibition above about 24%; note: 0% = median of the test wells and 100% = reference compound wells
PfHsp40 rescue: compounds rescuing yeast from Plasmodium falciparum HSP40 toxicity. S. cerevisiae expressing PfHsp40, growth rescue, ATP luminescence. growth rescue, % at 12.5 µM. actives 0.68% (n = 340,000); in the data active = growth rescue above about 28%, passing the limit was not always enough;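 note: yeast W303a lacking pdr1 and pdr3 grown in galactose medium; growth measured after three days at 30 °C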
GDH-TPI counter: counter-screen for M. tuberculosis FBA inhibitors: GDH-TPI coupled enzymes | inhibition, % at 4.8 µM | GDH-TPI coupled enzyme counterscreen, NADH absorbance | actives 1.2% (n = 360,000); in the data active = inhibition above about 30%;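 note: 0% = DMSO wells and 100% = wells lacking the enzyme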
BJeLR viability: BJeLR cell viability loss | BJeLR (HRASV12) viability, CellTiter-Glo ATP luminescence, 48 h | inhibition, % (concentration not given with the values) | actives 0.17% (n = 300,000); in the data active = inhibition above about 50%
FBA Mtb inh: inhibitors of M. tuberculosis fructose-bisphosphate aldolase; P9WQA3; purified M. tuberculosis FBA, fluorescence read-out; inhibition, % at 1 µM; actives 2.3% (n = 360,000); AID 588726; in the data active = inhibition above about 27%;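 note: 0% = vehicle and 100% = reference inhibitor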
Target sequence (P9WQA3 whole entry, looked up): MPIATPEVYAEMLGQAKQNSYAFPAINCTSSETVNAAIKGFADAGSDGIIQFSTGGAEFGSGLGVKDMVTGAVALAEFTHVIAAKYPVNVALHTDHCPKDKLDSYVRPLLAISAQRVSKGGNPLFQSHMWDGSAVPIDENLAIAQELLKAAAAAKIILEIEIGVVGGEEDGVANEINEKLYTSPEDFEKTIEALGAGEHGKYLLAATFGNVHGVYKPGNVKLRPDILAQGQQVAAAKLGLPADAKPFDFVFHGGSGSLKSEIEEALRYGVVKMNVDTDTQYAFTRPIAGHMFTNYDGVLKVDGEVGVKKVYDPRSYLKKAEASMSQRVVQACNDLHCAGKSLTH
PrP 5UTR inh: suppresses PrP 5' UTR mRNA reporter expression; cell-based PrP 5' UTR mRNA reporter, plate reader; AID 488862; inhibition, % (concentration not given with the values); actives 0.35% (n = 340,000); in the data active = inhibition above about 52%; note: 0 = median of the neutral control wells
Starred values were filed as active, the others as inactive; · = no result shown; + = active, no number.

SMILES	PrPC TRFRET	PfHsp40 rescue	GDH-TPI counter	BJeLR viability	FBA Mtb inh	PrP 5UTR inh
CCCC(=O)Nc1ccc(C(=O)N/N=C/c2ccc([N+](=O)[O-])o2)cc1	-24	3	21	122*	-2	22
Cn1cccc1C(=O)NS(=O)(=O)c1ccccc1Cl	-4	86*	8	16	-2	-14
Cc1c(C)c2ccc(OS(C)(=O)=O)cc2oc1=O	6	1	-5	-2	20	-28
COc1ccc(CC(NC(C)=O)C(=O)NC2CCN(c3nc(C)cc(C)c3C#N)CC2)c(OC)c1 (stereo unspecified)	-4	0	7	-14	25	-16
COc1ccc(C2C(C#N)=C(C)NC3=C2C(=O)CC(C)(C)C3)c(OC)c1 (stereo unspecified)	·	-1	13	-3	15	-19
Cc1cccc(C)c1-n1nnnc1C(c1ccnc2ccccc12)N(CCN(C)C)Cc1ccccc1 (stereo unspecified)	-11	·	·	·	·	·
Cc1cc(C)c(C)c(OCCOCCN2CCOCC2)c1	2	-2	2	1	-1	-19
CCN1/C(=C/c2ccc3cc(C)ccc3[n+]2CC)Sc2ccc3sccc3c21	·	0	5	92*	-4	15
CCCN(CCC)CCNC(=O)CCC(=O)Nc1ccc2nc(N3CCOCC3)cc(C)c2c1	-4	0	10	10	127*	-24
COc1ccccc1/C=C1\S/C(=N/NC(=O)c2cccc(Br)c2)NC1=O	6	142*	20	-17	4	-9
CCc1cc(=O)oc2c3c(cc(OCC(=O)Nc4cccnc4)c12)OC(C)(C)CC3	7	9	24	10	34*	-3
CCOC(=O)[C@]12CCCC=C1N(CCC1=CCCCC1)C(=O)[C@H](CC(=O)NCC13CC4CC(CC(C4)C1)C3)C2	-4	·	·	·	·	·
Nc1nnc(-c2ccco2)s1	-5	0	2	-9	1	-23
COc1ccc(C(=O)NN(C)c2nc(-c3ccccc3)nnc2C(F)(F)F)cc1	1	1	6	-3	3	-6
Cc1nn(-c2ccccc2)c2sc(C(=O)NC3CCCC3)cc12	2	·	·	·	·	·
CN1C2=N[C@H](c3ccc(Br)cc3)CC(=O)N2/C(=C\c2ccccc2)[C@@H]1c1ccccc1	14	·	·	·	·	·
ClC1=C(Cl)C(Cl)=C(Cl)C1=C/C=C/c1ccccc1	-9	1	5	89*	-4	-21
CC(=O)NC(c1ccccc1)c1cc([N+](=O)[O-])c2cccnc2c1O (stereo unspecified)	-8	2	-2	12	-17	-3
O=S1(=O)CCSC[C@@H](CNCc2ccco2)N1	-10	·	·	·	·	·
CCCCCCCCN1C(=O)N2Cc3cc(OC)ccc3C2CS1(=O)=O (stereo unspecified)	4	·	·	·	·	·
COc1ccc(C2Nc3ccccc3C(=O)N2NS(=O)(=O)c2ccccc2)c(OC)c1 (stereo unspecified)	-1	-2	8	8	14	8
Cc1ccc2[nH]c(=O)c(CN(Cc3cccs3)Cc3nnnn3CC3CCCO3)cc2c1 (stereo unspecified)	-5	105*	18	-11	0	-29
O=C1OCCN1C(=O)[C@H]1[C@H](c2ccc(Cl)cc2)C(c2ccccc2)=NN1c1ccc(Br)cc1	6	1	9	·	34*	-15
CCN(CC)CCN1CCN(c2cnc(C)cn2)CC1	7	·	3	·	1	·
COc1cccc(/C=C2\CC3(OC(=O)c4ccco4)CCCN2C3)c1 (stereo unspecified)	-2	·	·	·	·	·
SMILES	PrPC TRFRET	PfHsp40 rescue	GDH-TPI counter	BJeLR viability	FBA Mtb inh	PrP 5UTR inh
O=C1C=C(c2ccoc2)N2CCC[C@H]2C1	2	-1	39*	·	1	-12
COC(=O)CNC(=O)[C@H](Cc1ccccc1)NC1(C(=O)NCCc2c[nH]c3ccccc23)CCCCC1	9	·	·	·	·	·
Cc1cc(=O)[nH]c(SCC(=O)N2CCN(C(=O)c3ccco3)CC2)n1	-3	-1	-4	·	-3	-30
CCOC(=O)/C=C/C(=O)Nc1cccc([N+](=O)[O-])c1	·	189*	-2	-5	-1	-22
O=c1oc(CCCO)cc2ccc(C#CC3(O)CCCCC3)cc12	9	1	16	·	10	-28
Cc1cc(NC(=O)COC(=O)C(C)Oc2ccc(Cl)cc2Cl)no1 (stereo unspecified)	7	1	-5	1	1	-14
Cc1c(C2(O)CCCCC2)[nH]c2cnccc12	-6	0	13	·	127*	-5
COc1cccc(N2CCN(C(=O)c3ccc(CS(=O)c4ccc(Cl)cc4)o3)CC2)c1 (stereo unspecified)	19	0	1	4	0	7
CCn1c(O)c(C2=NCCCC2)c2ccccc21	3	0	36*	5	0	-21
O=C1CSC(c2cn(-c3ccccc3)nc2-c2cc3ccccc3oc2=O)N1Cc1ccco1 (stereo unspecified)	12	0	31*	-15	2	-22
CC1(NC(=O)N2CCCCC2)CCS(=O)(=O)C1 (stereo unspecified)	0	0	8	3	-1	-26
O=C(CSc1cccc[n+]1[O-])Nc1ccccc1Oc1ccccc1	-1	90*	12	-7	-2	-2
COc1ccc(-n2c(SCC(=O)N3CCCCC3C)nnc2-c2ccncc2)cc1 (stereo unspecified)	-3	·	·	·	·	·
O=C(CSc1nnc(-c2cccs2)o1)Nc1cccc2ccccc12	-2	·	·	·	·	·
Nc1[nH]c(C(=O)c2ccccc2)c(-c2cccc3ccccc23)c1C(=O)c1c(-c2ccccc2)[nH]c2ccccc12	3	·	·	·	·	·
CCCCn1c(NC(=O)CC)c(C#N)c2nc3ccccc3nc21	-4	-2	4	1	6	4
CCNC(=O)C1(C)CCCN1C(=O)c1ccc2c(c1)OCO2 (stereo unspecified)	6	·	16	·	3	·
Cn1c2nc(=O)n(-c3ccccc3)c(=O)c-2nc2c1CCCC2	·	·	19	·	184*	·
CCN(CC)c1ccc(/C=N/N2CCN(c3ccccc3OC)CC2)cc1	8	0	37*	-5	1	-1
O=C(Cc1cccs1)NNC(=S)NCc1ccc(Cl)cc1	10	72*	-9	-3	-1	-9
COc1ccc(C(=O)Nc2nnc(CC(=O)N/N=C/c3ccc(O)cc3O)s2)cc1	-8	0	18	-5	5	-5
O=C(Cn1cc(COc2c(F)c(F)c(Br)c(F)c2F)nn1)c1ccc(O)cc1	0	1	31*	·	0	-29
O=C(NC(=S)NC1CCN(Cc2ccccc2)CC1)c1ccc(F)cc1	-9	4	2	-1	+	-27
COc1ccc(Nc2ncc(C#N)c(N)n2)c(OC)c1	5	66*	8	-6	7	-8
O=C(Nc1ccc2c(c1)OCCO2)c1ccc(Br)c(S(=O)(=O)N2CCOCC2)c1	13	0	36*	·	-5	3
CC1CCC2(CC1)CCC2NCc1ccc(Br)cc1 (stereo unspecified)	8	·	·	·	·	·
COc1cc2c(cc1NC(=S)Nc1cccc(C(F)(F)F)c1)oc1ccccc12	10	5	11	32	64*	-29
CCC(C)(C)n1nnnc1C(c1cccnc1)N1CCN(c2cccc(C(F)(F)F)c2)CC1 (stereo unspecified)	8	215*	-4	-3	2	13

From PubChem
